Screening data: PubChem, several laboratories
A1 inh = inhibitors of the anti-apoptotic protein A1, read as caspase activation. MEF A1-2A-BIM cells, Caspase-Glo 3/7 luminescence, 3 h; percent of clofoctol response, vehicle zero. caspase activation, % (no concentration beside the values). hit rate 0.066% among 330,000. AID 2462;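 active = over half of replicate activation scores above 10%, or exactly half above 10 with the replicate mean above 10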
Beta cell apopt = beta cell apoptosis inhibition; protection from apoptosis, % (concentration not given with the values); hit rate 0.8% among 300,000; INS-1E cytokine-induced death, ATP luminescence, 48 h; percent of positive-control rescue, neutral wells zero; AID 435005;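 active = Every replicate reaches about 75%, or at least half do and their mean reaches it too, limit read from the data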;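 also: higher means more ATP so stronger rescue from cytokine killing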
aSyn UTR inh = 5' untranslated region of α-synuclein, MLPCN primary screen; alpha-synuclein 5'UTR reporter, inhibitor activity; inhibition, % (tested at 7.5 µM); hit rate 0.82% among 300,000; AID 1813; in the data active = inhibition above about 60%;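 also: H4 neuroglioblastoma cells stably carrying SNCA 5'UTR luciferase fusion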
CSC inhib = cancer stem cell inhibition | cancer stem cell-like cells viability, luminescence | inhibition, % at 7.5 µM | hit rate 1.1% among 300,000 | AID 2717; in the data active = inhibition above about 75%; tested in HMLE shEcad cells
Mdm2 MdmX PPI = disrupts the human Mdm2-MdmX interaction; inhibition, % at 8 µM; AID 485346; O15151+Q00987; SaOS-2 split-luciferase Mdm2/MdmX complementation, luminescence; hit rate 3% among 330,000;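 active = inhibition of at least 50% at 8 µM in the primary screen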
Target sequence (O15151 whole entry, looked up): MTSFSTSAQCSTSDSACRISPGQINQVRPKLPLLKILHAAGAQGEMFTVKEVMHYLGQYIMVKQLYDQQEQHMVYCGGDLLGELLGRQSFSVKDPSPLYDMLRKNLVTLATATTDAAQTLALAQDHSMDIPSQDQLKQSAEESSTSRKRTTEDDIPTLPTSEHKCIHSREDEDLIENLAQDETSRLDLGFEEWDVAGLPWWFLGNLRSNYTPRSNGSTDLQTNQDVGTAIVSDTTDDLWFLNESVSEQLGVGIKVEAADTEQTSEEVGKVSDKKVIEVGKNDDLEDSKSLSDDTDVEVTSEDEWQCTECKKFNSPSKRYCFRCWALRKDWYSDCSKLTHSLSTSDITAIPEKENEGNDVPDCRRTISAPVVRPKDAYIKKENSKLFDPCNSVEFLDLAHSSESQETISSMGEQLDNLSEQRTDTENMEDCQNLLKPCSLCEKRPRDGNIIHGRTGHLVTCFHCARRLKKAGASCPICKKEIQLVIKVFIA
Target sequence (Q00987 whole entry, looked up): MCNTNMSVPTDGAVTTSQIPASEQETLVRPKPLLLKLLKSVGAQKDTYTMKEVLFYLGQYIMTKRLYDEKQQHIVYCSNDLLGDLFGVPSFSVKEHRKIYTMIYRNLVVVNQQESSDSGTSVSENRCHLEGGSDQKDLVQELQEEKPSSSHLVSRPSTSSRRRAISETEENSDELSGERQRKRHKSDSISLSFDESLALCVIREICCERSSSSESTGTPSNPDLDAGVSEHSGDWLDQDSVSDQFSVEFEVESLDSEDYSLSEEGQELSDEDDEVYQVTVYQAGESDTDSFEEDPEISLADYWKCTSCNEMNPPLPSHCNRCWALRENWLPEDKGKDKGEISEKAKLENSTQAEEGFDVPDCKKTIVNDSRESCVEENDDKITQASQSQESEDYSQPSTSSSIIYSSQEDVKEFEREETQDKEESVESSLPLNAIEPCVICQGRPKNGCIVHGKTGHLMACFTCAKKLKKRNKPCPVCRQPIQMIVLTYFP
Mdm2 MdmX conf = confirmation of human Mdm2/MdmX interaction inhibitors; AID 489028; hit rate 55% among 10,000; shares compounds with Mdm2 MdmX PPI; Mdm2-MdmX binding, luminescent assay; inhibition, % at 8 µM; in the data active = inhibition above about 40%
Full FLuc ctr = inhibits full-length luciferase, flagging false Mdm2/MdmX hits. hit rate 77% among 6,200. shares compounds with Mdm2 MdmX PPI. AID 504607. SaOS-2 full-length luciferase counterscreen, luminescence. inhibition, % at 8 µM;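 active = mean inhibition at 8 µM reaching about 37%, which flags the compound as non-specific, limit read from the data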;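 also: p53-null SaOS-2 cells with luciferase driven by a doxycycline-inducible promoter; compound on cells about two nights before reading with doxycycline added after day one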
Hits are given with their value; . = inactive; ? = inconclusive; / = no result shown. Hits are enriched below; roughly 4.1% of the tested compounds scored in any of these assays.

SMILES	A1 inh	Beta cell apopt	aSyn UTR inh	CSC inhib	Mdm2 MdmX PPI	Mdm2 MdmX conf	Full FLuc ctr
COc1ccc(CN2C[C@H](Cc3ccccc3)[C@@H](CC(=O)Nc3ccccc3)C2=O)cc1	.	.	.	.	.	/	/
Cc1cc(C)cc(OCCn2nnc3ccccc32)c1	.	.	.	.	.	/	/
COc1cccc(CCc2nnc(N)s2)c1	.	/	.	.	.	/	/
CCOc1ccc(-c2cccc(NC(=O)c3ccco3)c2)nn1	.	.	.	/	.	/	/
Cc1ccc(C(C)C)cc1NC(=O)Nc1ccc([N+](=O)[O-])cc1	.	121	.	89	89	82	42
Cc1ccc2nc(-c3ccc(NC(=S)NC4CC(C)(C)NC(C)(C)C4)cc3)sc2c1	.	.	121	.	99	.	/
CCOC(=O)C1CCN(C(=O)Cn2nc(CC)n3cccc3c2=O)CC1	.	.	.	.	.	/	/
O=C(c1ccc(OCCN2CCCCC2)cc1)c1c(-c2ccc(O)cc2)sc2cc(O)ccc12	.	.	.	85	65	.	/
CCOc1cc(N2CCOCC2)c(OCC)cc1NC(=O)COC(=O)COc1ccc(C#N)cc1	.	.	.	.	.	/	/
COc1ccc(S(=O)(=O)N2c3ccccc3OCC2C(C)(C)C)cc1 (centres undefined)	.	/	.	.	57.8	47.1	45.0
Nc1[nH]n2c(=O)cc(-c3ccccc3)nc2c1N=Nc1ccccc1	.	.	67.6	91.7	57.5	46.9	42.9
CCN(C[C@H]1N[C@@](Cc2ccccc2)(C(=O)OC)[C@H]2C(=O)N(Cc3ccccc3)C(=O)[C@@H]12)C(=O)Nc1ccc(C)cc1	/	/	/	/	54.2	51.1	73.7
COc1ccc(NC(=O)CN(C)C(=O)/C=C/c2ccc(OCc3ccccc3)cc2)cc1	.	.	.	/	52.2	.	/
Cc1cc(/C=C2\SC(=Nc3ccccc3)NC2=O)c(C)n1-c1ccc(S(N)(=O)=O)cc1	.	.	.	.	61	50	57
O=C(NNc1c2ccccc2nc2ccccc12)c1ccc(Cl)cc1	.	.	.	.	86.9	67.5	43.0
CC(=O)c1cn(N2CCCCC2)c(=O)[nH]c1=O	.	.	.	.	.	/	/
Cc1nn2c(NCc3ccccn3)c3c(nc2c1-c1ccccc1)CCC3	.	.	.	.	53	.	.
COc1ccc(NC(=O)c2oc3ccc(S(=O)(=O)N4CCC5(CC4)OCCO5)cc3c2C)cc1	?	.	.	.	71	.	/
CCOC(=O)c1cccc2c1-c1ccccc1/C2=N/O	.	.	.	.	76	57	.
CCOC(=O)Cn1c(=NC(=O)c2sc3ccccc3c2Cl)sc2cc(S(N)(=O)=O)ccc21	.	.	.	.	/	/	/
COC(CNC(=O)CCc1c(C)nc2c(c(C)nn2-c2ccc(C)cc2)c1C)OC	.	.	.	.	.	/	/
COc1cc(COCC(O)CN2CCN(CCN3C(=O)c4cccc5cccc(c45)C3=O)CC2)cc(OC)c1OC (centres undefined)	.	.	.	.	.	/	/
Cc1ccc(CCC(=O)NCc2ccccc2)o1	.	.	.	.	.	/	/
Nc1nc(N)nc(-c2cc(O)ccc2O)n1	.	.	/	.	88	95	55
O=C(NCc1cccnc1)/C(=C/c1ccc(-c2ccc(Cl)cc2)o1)S(=O)(=O)c1ccccc1	.	104	.	110	82	100	52
SMILES	A1 inh	Beta cell apopt	aSyn UTR inh	CSC inhib	Mdm2 MdmX PPI	Mdm2 MdmX conf	Full FLuc ctr
COc1ccc(C(=O)NCc2ccc(F)cc2)cc1S(=O)(=O)N1CCCC1	/	/	/	/	.	/	/
OCCCNc1ncnc2scc(-c3ccc(Cl)cc3)c12	.	.	.	.	70.8	59.8	.
CN1CC(c2ccccn2)C2(SC(=S)N(Cc3ccccc3)C2=O)C12C(=O)Nc1ccccc12 (centres undefined)	.	.	.	.	.	/	/
CCCCN(CC)CCCNC(=S)Nc1ccc2nc(N3CCN(CC)CC3)cc(C)c2c1	.	.	.	.	.	/	/
CCOc1ccc(N(Cc2cc3ccc(C)cc3[nH]c2=O)S(=O)(=O)c2ccccc2)cc1	.	.	.	.	59	58	55
CC(C)n1cc(CN2CCCC(C(=O)Nc3cccc(-c4cc5ccccc5[nH]4)c3)C2)cn1 (centres undefined)	.	.	?	.	78	.	/
